Source: PubChem (several laboratories)
Most compounds without a hit are left out; they make up all but 3.5% or so of the library.
UGM FP inh: Mtb UDP-galactopyranose mutase inhibition. purified UGM, fluorescence polarization probe displacement. inhibition, % at 10 µM. 0.06% of 320,000 active. AID 504406; in the data active means inhibition above about 10%, passing the limit was not always enough; inconclusive means no clear call, values can overlap the other calls
FBA Mtb inh: Mtb fructose-bisphosphate aldolase inhibition. AID 588726. inhibition, % at 1 µM. purified M. tuberculosis FBA, fluorescence read-out. 2.3% of 360,000 active. P9WQA3; in the data active means inhibition above about 27%
GDH-TPI inh: inhibits GDH-TPI coupling enzymes, artifact for Mtb FBA screen. GDH-TPI coupled enzyme counterscreen, NADH absorbance. inhibition, % at 4.8 µM. 1.2% of 360,000 active; in the data active means inhibition above about 30%
Rv3671c protease: inhibits the M. tuberculosis serine protease Rv3671c; P9WHR9; inhibition, % at 5.96 µM; 0.048% of 320,000 active; AID 2606; in the data active means inhibition above about 38%;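 further: extracellular domain of Rv3671c used as enzyme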
Target sequence (P9WHR9 whole entry, looked up, the tested form may be a part): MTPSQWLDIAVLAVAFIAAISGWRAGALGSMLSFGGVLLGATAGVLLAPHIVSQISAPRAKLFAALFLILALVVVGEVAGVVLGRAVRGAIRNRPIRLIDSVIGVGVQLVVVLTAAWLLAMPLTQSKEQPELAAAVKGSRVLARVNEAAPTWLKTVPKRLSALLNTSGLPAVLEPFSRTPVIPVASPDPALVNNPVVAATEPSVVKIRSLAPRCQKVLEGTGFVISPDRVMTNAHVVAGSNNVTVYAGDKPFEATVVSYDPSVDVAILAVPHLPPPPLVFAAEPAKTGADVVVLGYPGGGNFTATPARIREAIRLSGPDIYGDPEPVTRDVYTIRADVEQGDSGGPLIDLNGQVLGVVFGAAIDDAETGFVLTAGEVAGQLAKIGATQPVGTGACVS
Mtb bLac sens: beta-lactam sensitization of Mtb H37Rv | 0.27% of 330,000 active | inhibition, % at 25 µM | M. tuberculosis H37Rv growth with meropenem, percent inhibition; call rule not given here;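 further: growth measured after seven days incubation then overnight dye step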
Numbers stand for hits; . = inactive; ? = inconclusive; / = no result given; + = active, no number.

SMILES	UGM FP inh	FBA Mtb inh	GDH-TPI inh	Rv3671c protease	Mtb bLac sens
COc1cc(/C=N/NC(=O)c2cc(-c3ccc4c(c3)OCO4)n[nH]2)ccc1O	.	.	39	.	.
COCCn1c(C)cc(/C=C2\NC(=S)N(C)C2=O)c1C	.	.	36.5	.	.
Cc1cc(C)cc(NS(=O)(=O)c2ccc3[nH]c(=O)ccc3c2)c1	.	.	.	/	.
C=CCn1c(SCC(=O)Nc2ccc(C(=O)OCC)cc2)nnc1-c1cccs1	.	.	.	.	.
Cc1ccc(Cl)c2c(N=Nc3ccccc3)c(O)[nH]c12	11.2	.	.	/	.
CC1(C)Cc2c(c(N3CCOCC3)nc3sc(-c4ccc(C(=O)O)o4)c(N)c23)CO1	.	68.6	36.9	.	.
COc1ccc(C2CC(c3ccc(Cl)cc3)=NN2c2ccc(S(N)(=O)=O)cc2)cc1 (configuration not stated)	/	+	.	/	/
O=C(Cc1ccc(NC(=O)C2CCCN(C(=O)c3ccccc3)C2)cc1)Nc1ccc(C(=O)N2CCOCC2)cc1 (configuration not stated)	/	.	.	/	/
CCN1CCN(Cc2c(O)ccc3c(=O)c(-c4ccccc4OC)coc23)CC1	.	118.8	.	.	.
Cc1c(NC(=S)NC(=O)c2ccc(-c3ccc(Cl)cc3)o2)cccc1C(=O)O	.	.	32.4	.	.
CCN(CC)c1ccc(NC(=S)Nc2ccc(F)cc2)cc1	/	.	.	/	/
CCCCNc1nc2ccccc2nc1NS(=O)(=O)c1ccc(F)cc1	.	.	.	.	?
N/C(=N\NC(=O)c1cccs1)c1cc2ccccc2oc1=O	.	.	42.0	.	.
CC(=O)COc1c(-c2ccco2)oc2ccccc2c1=O	.	.	32.3	/	.
C[C@@H]1CN([C@@H](C)CO)C(=O)CCCn2nncc2CO[C@H]1CN(C)Cc1cccnc1	/	.	.	/	/
CN(C)c1ccc(C(=O)Nc2nc3c(s2)CCCC3)cc1	.	.	37.4	.	.
CCN(CC)CCn1c(SCC(=O)Nc2cccc(OC)c2)nc2c(sc3ccccc32)c1=O	.	.	.	.	.
Cc1ccc(-c2cc(Cc3ccccc3)c(=O)[nH]n2)cc1	.	.	.	.	.
COCCNc1nc(NCCCN2CCCC2=O)c2sc(-c3ccccc3)cc2n1	/	.	31	/	/
CC(C(=O)NCC1CCCCC1)N1CCN(S(=O)(=O)c2ccccc2F)CC1 (configuration not stated)	.	.	.	.	.
Cc1ccccc1-c1nnc(NC(=O)c2ccc(N3C(=O)CCC3=O)cc2)s1	.	.	32.7	.	.
CCCn1c(=O)c(C(=O)NNS(=O)(=O)c2ccc(Cl)cc2)c(O)c2ccccc21	.	.	.	.	.
Cc1ccc2nc3nc(NCC4CCCO4)c(C(=O)NC4CCCC4)cc3c(=O)n2c1 (configuration not stated)	.	151	.	.	.
c1ccc(CNc2ccccn2)cc1	.	.	.	.	.
COc1ccc(-c2nnc(Nc3nc4c(OC)cccc4s3)o2)c(OC)c1	.	60	69	.	.
SMILES	UGM FP inh	FBA Mtb inh	GDH-TPI inh	Rv3671c protease	Mtb bLac sens
CC1(C)Cn2c(nc(=O)c3c2NCN(CCc2ccccc2)C3)S1	.	.	.	.	.
O=C(c1ccc2ccccc2c1)C1CCCN(C(=O)c2cnccn2)C1 (configuration not stated)	.	.	.	.	.
Cc1nc(-c2cccc(S(=O)(=O)N3CCCCC3)c2)cs1	.	.	.	.	.
O=C1c2cccc3cccc(c23)C(=O)N1/N=C/c1ccc(O)cc1O	.	.	47	.	.
CC1=CC(C)C(/C=N/n2cnnc2)C(C)C1 (configuration not stated)	.	.	.	.	.
Cc1c(C(=O)N2CCc3ccccc32)cnn1C	.	.	.	.	.
Cc1c(CCC(=O)N2CCC[C@H]2C(=O)O)c(=O)oc2c(C)c3oc4c(c3cc12)CCCC4	.	.	.	.	.
COc1cc(C(C#N)N2CCCCC2)ccc1O (configuration not stated)	.	.	33.9	.	.
CCCOC(=O)Nc1nc2ccccc2o1	.	.	.	.	.
CCOc1cc(/C=C2\NC(=O)NC2=O)ccc1OC(C)C(=O)O (configuration not stated)	.	.	47	.	.
CC(C)C[C@H]1CNC(=O)C(=O)N1CC1CCN(CCc2ccc(-c3ccccc3)cc2)CC1	/	.	.	/	/
CN(C)c1ccc(C=Nc2ccc(N(C)C)cc2)cc1	.	.	32	.	.
Cc1ccc(-c2cc(C(=O)N3CCOCC3)c3ccccc3n2)o1	.	120	.	.	.
COCCn1c(-c2ccc(SC)cc2)nc2c1c(=O)[nH]c(=O)n2CC(C)C	.	+	.	.	.
CC(C)C(NC(=O)c1ccccc1F)C(=O)NCCc1ccccn1 (configuration not stated)	.	.	.	.	.
O=C(c1coc(=O)c(Br)c1)N1CCC(C(O)(c2ccccc2)c2ccccc2)CC1	.	69.7	32.5	.	.
CNC(=O)COC(=O)COc1ccc2c(C)cc(=O)oc2c1	.	.	.	.	.
COc1ccc(OC)c(N=c2oc3cc(O)ccc3cc2C(N)=O)c1	.	116.2	.	.	.
O=C(Nc1ccc(C(=O)O)cc1)/C(=C\c1ccc2c(c1)OCO2)NC(=O)c1ccccc1	.	.	36.0	.	.
Cc1cccc(NC(=O)/C(=C\c2cccs2)NC(=O)c2ccccc2)c1	.	.	34	.	.
CNc1nc(-c2ccc3c(c2)CCN3C(=O)c2cccc(F)c2)cs1	.	.	31.0	.	.
COc1ccc(NC(=O)CN2CCN(CC(=O)Nc3ccc(F)cc3F)CC2)cc1	/	.	.	/	/
CCCCOc1ccc(/C=N/NC(=S)Nc2cccc(C)c2C)cc1	.	.	.	.	.
CC(=O)Cc1nsc(NC(=O)c2ccc(-c3cccc(Cl)c3)o2)n1	.	.	60.8	.	.
O=C(C1CC1)N1CCC(C(O)(c2ccccc2)c2ccccc2)CC1	.	.	.	.	.
SMILES	UGM FP inh	FBA Mtb inh	GDH-TPI inh	Rv3671c protease	Mtb bLac sens
CC(C)(C)c1ccc2c(c1)OC(C(=O)N/N=C\c1ccc(-c3cccc(C(=O)O)c3)o1)CO2 (configuration not stated)	.	.	39	.	.
O=C(COC(=O)CNC(=O)C1CCCCC1)Nc1ccccc1OC(F)F	.	.	.	.	.
Cc1ccc2cc(CN(Cc3ccco3)S(=O)(=O)c3c(C)ccc4nsnc34)c(=O)[nH]c2c1	.	.	32	.	.
CCOc1ccccc1NC=C1C(=O)OC(C)(C)OC1=O	.	.	41	.	.
CCOc1ccc(NC(=S)Nc2cccc3cnccc23)cc1	.	.	.	.	.
Oc1ccc(C[C@H]2CNC(=S)N2CC2CCCN2C[C@H](Cc2ccccc2)N2C[C@H](Cc3ccc(O)cc3)N(CCc3ccccc3)C2=S)cc1 (some centres not stated)	/	.	34.0	/	/
CC(C)(Cl)C1Cc2cc3ccc(=O)oc3cc2O1 (configuration not stated)	.	166.9	.	.	.
Cc1cc(N2CCN(C(=O)c3cccs3)CC2)c(F)cc1[N+](=O)[O-]	.	.	38	.	.
COc1ccc(C2C3=C(CC(C)(C)CC3=O)N(CC(=O)O)C3=C2C(=O)CC(C)(C)C3)cc1OC	.	.	.	.	.
COc1cc(C(=O)N/N=C/c2cn(Cc3ccccc3)c3ccccc23)ccc1O	.	.	37	/	.
